From PMC7862700, “An all-to-all approach to the identification of sequence-specific readers for epigenetic DNA modifications on cytosine”

Key:
Assay in all cases: DAPPL (digital affinity profiling via proximity ligation, sequencing); 10 mM Tris-HCl pH 7.5, 50 mM NaCl, 1 mM DTT, 4% glycerol, room temperature, 30 min; GST-TFs on glutathione beads, 16-mer random dsDNA library, 0.1% formaldehyde crosslink after washing; high values mean tight binding
Details in all cases: protein: recombinant; tags: N-terminal GST; dsDNA, one strand shown
[1] = target: ELF4 (Homo sapiens, UniProt Q99607 1-663)
Summary of the method: (§1)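 Yeast served to express human transcription factors as GST fusions, which were then captured on glutathione beads and labelled with DNA barcodes. Pooled with a tag-only sample, they were incubated with 200 nmole of a 16-mer random double-stranded DNA library for 30 min at room temperature in Tris/NaCl/DTT/glycerol buffer, washed, crosslinked with 0.1% formaldehyde, ligated by proximity, amplified by PCR and sequenced. Dividing each hexamer's read frequency for a factor by its frequency for the tag-only sample gives the binding signal.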

[2] = target: T1, ELK4 (Homo sapiens, UniProt P28324-2 1-405)
T1 sequence: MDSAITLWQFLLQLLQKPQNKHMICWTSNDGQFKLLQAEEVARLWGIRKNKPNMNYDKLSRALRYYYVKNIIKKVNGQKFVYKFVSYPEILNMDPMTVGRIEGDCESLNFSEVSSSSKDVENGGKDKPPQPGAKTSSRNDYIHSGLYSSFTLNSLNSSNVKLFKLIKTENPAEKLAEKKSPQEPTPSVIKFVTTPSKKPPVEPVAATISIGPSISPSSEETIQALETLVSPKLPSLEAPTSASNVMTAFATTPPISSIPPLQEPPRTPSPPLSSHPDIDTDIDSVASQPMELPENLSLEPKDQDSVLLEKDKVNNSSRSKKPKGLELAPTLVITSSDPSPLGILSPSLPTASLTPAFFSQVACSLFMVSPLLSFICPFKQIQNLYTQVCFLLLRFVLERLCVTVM
Summary of the method: as §1

[3] = target: T2, ETV2 (Homo sapiens, UniProt O00321 1-342)
T2 sequence: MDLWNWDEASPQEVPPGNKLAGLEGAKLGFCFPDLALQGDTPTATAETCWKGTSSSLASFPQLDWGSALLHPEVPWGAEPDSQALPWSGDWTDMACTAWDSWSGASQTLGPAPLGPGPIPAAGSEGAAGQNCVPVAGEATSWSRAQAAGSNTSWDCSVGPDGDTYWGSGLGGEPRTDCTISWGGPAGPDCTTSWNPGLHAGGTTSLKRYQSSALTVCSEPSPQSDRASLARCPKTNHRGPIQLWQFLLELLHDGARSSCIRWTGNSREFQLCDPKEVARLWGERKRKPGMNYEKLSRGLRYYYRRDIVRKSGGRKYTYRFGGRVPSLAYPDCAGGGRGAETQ
Summary of the method: as §1

[4] = target: ETV1 (Homo sapiens, UniProt P50549 1-477)
Summary of the method: as §1

[5] = target: T3, ERF (Homo sapiens, UniProt P50548 1-548)
T3 sequence: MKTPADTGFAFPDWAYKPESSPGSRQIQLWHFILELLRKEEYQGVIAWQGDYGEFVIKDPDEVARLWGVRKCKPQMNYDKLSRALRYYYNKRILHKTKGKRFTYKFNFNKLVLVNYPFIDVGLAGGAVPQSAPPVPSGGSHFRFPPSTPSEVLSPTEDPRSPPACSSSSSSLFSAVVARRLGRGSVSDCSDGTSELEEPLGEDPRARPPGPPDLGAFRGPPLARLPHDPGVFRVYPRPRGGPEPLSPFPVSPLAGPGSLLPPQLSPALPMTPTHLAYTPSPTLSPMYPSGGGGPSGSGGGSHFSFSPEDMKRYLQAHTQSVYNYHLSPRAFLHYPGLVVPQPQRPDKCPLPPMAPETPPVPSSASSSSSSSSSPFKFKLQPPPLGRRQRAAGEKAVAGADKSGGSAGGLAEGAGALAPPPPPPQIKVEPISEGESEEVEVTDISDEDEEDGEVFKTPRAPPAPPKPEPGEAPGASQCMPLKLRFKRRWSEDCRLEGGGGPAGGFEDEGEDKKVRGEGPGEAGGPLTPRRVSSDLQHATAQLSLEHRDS
Summary of the method: as §1

[6] = target: T4, ETV3L (Homo sapiens, UniProt Q6ZN32 1-361)
T4 sequence: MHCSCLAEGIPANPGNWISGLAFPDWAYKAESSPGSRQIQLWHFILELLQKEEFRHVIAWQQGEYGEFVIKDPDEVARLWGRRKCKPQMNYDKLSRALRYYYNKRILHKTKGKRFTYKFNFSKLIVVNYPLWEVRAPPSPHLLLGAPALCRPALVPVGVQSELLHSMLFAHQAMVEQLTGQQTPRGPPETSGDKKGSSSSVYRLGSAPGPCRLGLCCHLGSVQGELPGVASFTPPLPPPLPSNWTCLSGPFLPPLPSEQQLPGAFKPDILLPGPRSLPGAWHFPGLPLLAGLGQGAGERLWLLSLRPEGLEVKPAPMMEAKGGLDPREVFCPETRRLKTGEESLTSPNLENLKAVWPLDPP
Summary of the method: as §1

[7] = target: T5, ETS2 (Homo sapiens, UniProt P15036 1-469)
T5 sequence: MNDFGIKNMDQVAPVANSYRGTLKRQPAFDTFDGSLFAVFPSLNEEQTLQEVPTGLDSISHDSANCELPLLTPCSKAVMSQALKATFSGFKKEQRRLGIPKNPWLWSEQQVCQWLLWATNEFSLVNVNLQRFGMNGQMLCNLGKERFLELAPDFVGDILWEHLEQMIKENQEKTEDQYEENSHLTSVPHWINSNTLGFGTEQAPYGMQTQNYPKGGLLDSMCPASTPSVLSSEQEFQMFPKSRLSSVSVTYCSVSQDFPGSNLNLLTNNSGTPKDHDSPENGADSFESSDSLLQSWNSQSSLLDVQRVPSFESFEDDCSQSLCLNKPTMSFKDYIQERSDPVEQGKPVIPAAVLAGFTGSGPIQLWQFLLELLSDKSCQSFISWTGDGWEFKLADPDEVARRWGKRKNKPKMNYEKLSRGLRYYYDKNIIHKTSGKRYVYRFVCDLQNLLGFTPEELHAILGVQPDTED
Summary of the method: as §1

[8] = target: T6, ETV7 (Homo sapiens, UniProt Q9Y603 1-341)
T6 sequence: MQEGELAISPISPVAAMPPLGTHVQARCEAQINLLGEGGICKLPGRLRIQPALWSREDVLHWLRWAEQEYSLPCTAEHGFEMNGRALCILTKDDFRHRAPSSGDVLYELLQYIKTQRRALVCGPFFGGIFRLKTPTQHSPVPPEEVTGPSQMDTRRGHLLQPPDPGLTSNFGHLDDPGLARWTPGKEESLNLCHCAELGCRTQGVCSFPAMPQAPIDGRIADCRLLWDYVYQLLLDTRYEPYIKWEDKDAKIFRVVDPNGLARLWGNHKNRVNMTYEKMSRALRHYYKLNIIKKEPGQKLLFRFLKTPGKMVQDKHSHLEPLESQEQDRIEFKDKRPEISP
Summary of the method: as §1

[9] = target: ETV6 (Homo sapiens, UniProt P41212 1-452)
Summary of the method: as §1

Sequence of ETV1 (P50549 whole entry): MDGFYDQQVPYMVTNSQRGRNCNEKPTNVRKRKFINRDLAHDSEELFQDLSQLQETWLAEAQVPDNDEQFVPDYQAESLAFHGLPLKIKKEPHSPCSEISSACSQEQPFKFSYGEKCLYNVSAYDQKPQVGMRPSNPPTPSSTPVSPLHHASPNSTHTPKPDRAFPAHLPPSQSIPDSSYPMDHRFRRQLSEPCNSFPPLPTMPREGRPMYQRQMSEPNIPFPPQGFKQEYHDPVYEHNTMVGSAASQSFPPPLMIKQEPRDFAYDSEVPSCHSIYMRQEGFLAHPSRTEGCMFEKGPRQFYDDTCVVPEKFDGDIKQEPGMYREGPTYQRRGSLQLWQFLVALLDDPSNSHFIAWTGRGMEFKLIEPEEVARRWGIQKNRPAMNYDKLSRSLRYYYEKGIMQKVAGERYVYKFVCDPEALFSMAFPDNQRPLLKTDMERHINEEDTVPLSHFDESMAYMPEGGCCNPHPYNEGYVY
Sequence of ETV6 (P41212 whole entry): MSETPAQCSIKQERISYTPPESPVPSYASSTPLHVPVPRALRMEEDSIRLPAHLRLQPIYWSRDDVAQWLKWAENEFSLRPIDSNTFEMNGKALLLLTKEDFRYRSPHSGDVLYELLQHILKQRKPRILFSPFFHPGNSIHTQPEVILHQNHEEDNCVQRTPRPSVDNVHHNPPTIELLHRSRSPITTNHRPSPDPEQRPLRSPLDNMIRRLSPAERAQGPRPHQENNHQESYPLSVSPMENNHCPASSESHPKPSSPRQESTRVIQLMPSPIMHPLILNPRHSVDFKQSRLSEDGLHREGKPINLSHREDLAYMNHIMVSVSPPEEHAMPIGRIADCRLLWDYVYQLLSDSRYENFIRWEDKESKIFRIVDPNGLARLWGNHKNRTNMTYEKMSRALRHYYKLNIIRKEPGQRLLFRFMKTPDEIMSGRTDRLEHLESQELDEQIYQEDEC
Sequence of ELF4 (Q99607 whole entry, the tested form may be a part): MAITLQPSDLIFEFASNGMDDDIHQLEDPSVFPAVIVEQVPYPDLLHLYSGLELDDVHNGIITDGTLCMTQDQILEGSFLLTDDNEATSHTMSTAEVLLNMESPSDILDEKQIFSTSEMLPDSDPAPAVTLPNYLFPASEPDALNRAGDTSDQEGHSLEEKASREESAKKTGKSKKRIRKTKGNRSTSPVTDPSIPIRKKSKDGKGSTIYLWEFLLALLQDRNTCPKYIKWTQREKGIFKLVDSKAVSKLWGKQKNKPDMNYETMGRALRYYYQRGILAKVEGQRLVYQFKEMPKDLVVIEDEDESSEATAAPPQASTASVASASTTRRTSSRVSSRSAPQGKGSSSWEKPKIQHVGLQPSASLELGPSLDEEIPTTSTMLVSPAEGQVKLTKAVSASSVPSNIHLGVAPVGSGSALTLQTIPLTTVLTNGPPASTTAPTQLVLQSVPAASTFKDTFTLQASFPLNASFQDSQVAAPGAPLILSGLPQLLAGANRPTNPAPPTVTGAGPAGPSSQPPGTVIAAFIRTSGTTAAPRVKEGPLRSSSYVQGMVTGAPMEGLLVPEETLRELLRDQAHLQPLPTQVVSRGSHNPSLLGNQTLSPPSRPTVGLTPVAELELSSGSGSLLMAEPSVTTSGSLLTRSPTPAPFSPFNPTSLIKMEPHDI

In the case of CGTCTG, the binding signal [1] is reported as 1.05 fold enrichment (6-mer frequency, TF over GST control), the binding signal [2] is reported as 1.08 fold enrichment (6-mer frequency, TF over GST control) and the binding signal [3] is reported as 1.23 fold enrichment (6-mer frequency, TF over GST control). The binding signal [4] was 1.12 fold enrichment (6-mer frequency, TF over GST control), the binding signal [5] was 1.11 fold enrichment (6-mer frequency, TF over GST control) and the binding signal [6] was 1.14 fold enrichment (6-mer frequency, TF over GST control). For the same sequence, the binding signal [7] was 1.08 fold enrichment (6-mer frequency, TF over GST control), the binding signal [8] was 1.02 fold enrichment (6-mer frequency, TF over GST control) and the binding signal [9] was 1.01 fold enrichment (6-mer frequency, TF over GST control).
